Source: PubChem BioAssay
The list is not random: actives were taken first. Their share in the collection is about 0.36%.
RGS4 inhibitor – Inhibitors of Regulator of G Protein Signaling (RGS) 4: qHTS; Transcreener GDP fluorescence polarization, RGS4-accelerated GTP hydrolysis; hit rate 0.039% among 390,000; Potency, µM (titrated, usually from 114 µM), most hits filed as inhibitors; AID 504845, 2011; further: nearly all actives have a fitted effect of over 75% in size
Target sequence (P49798 whole entry, looked up): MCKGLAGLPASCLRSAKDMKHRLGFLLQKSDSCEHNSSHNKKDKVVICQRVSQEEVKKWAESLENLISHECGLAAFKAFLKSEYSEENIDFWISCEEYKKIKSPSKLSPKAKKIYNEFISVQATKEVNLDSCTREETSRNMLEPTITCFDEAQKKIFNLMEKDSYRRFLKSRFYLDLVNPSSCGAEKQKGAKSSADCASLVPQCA
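MLSMR compounds (23 nl, pin-transferred) preincubated 10 min at room temperature with a 500nM (2x) first reagent, then RGS4 at 900nM (2x) plus Transcreener GDP mix added; fluorescence polarization (620/688 nm) read before and after 90 min at 30 °C.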
ERG Ets-DNA blk – qHTS for Small Molecule Inhibitors of the ERG Ets/DNA interaction. Transcriptional regulator ERG (Homo sapiens), P11308. fluorescence polarization, His-ERG Ets domain / labelled DNA. Potency, µM (doses to about 76.9 µM), most hits filed as inhibitors. hit rate 0.028% among 370,000. AID 624246, 2012; active means well fitted inhibition curve with a large enough effect in the polarisation, with a control signal flat; inconclusive means small, poorly fitted or top-dose-only effect, or effect the other way, or a change in a side signal; inactive means no such curve, though single readings can be large or run the other way; the % refers to the polarisation;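 further: polarization taken with two DNA probes labelled with fluorescein and Texas red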
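His-tagged ERG Ets domain (1 uM in the protein solution; 300mM KCl, 50mM Tris-HCl, 1mM EDTA, 1mM DTT, pH 7.5) received compound, then a probe mix of 5 nM fluorescein-DNA and 100nM Texas-615-DNA. Fluorescence polarization was read for both dyes.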
CCT modulator – High-Throughput Screening for Modulators of Cytosolic Chaperonin Activity; hit rate 0.3% among 360,000; purified chaperonin ATPase assay, HTRF ADP detection, 30 min; activity change, % (test concentration not listed), hits read low; in the data active means activity change below about -30%
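First, chaperonin was dispensed at 40 nM or 20 nM final depending on batch activity. Next, compounds were pinned at 76 uM and ATP added at 10 uM. After 30 min at 37 °C, ADP detection reagents ran 30 min at ambient temperature.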
Mm-Cpn inhibitor – Inhibitors of TCP-1 ring complex (TRiC) of Methanococcus maripaludis (MmCpn): qHTS; Chaperonin Mm-Cpn (Methanococcus maripaludis); hit rate 0.031% among 330,000; Potency, µM (top dose mostly 76.9 µM), most hits filed as inhibitors; purified Mm-Cpn ATPase, ADP Transcreener TR-FRET; further: nearly all actives have a fitted effect of over 80% in size
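Reaction buffer contained 30 mM Tris pH 7.4, 100 mM KCl, 5 mM MgCl2 and 1 mM DTT. Mm-CPN (25 nM final) hydrolysed 10 uM ATP over 30 min at 37°C; ADP was read by HTRF.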
PTHR1 ag – qHTS for PTHR1 Agonists: Primary Screen | Parathyroid hormone/parathyroid hormone-related peptide receptor (Homo sapiens), Q03431 | HEK293 GP2 PTHR1 cells, GloSensor cAMP luminescence, 1 h | Potency, µM (doses to about 115 µM), usual class: activators | hit rate 0.075% among 410,000 | AID 743266, 2014; further: nearly all actives have a fitted effect of over 55% in size
Target sequence (Q03431 whole entry, looked up): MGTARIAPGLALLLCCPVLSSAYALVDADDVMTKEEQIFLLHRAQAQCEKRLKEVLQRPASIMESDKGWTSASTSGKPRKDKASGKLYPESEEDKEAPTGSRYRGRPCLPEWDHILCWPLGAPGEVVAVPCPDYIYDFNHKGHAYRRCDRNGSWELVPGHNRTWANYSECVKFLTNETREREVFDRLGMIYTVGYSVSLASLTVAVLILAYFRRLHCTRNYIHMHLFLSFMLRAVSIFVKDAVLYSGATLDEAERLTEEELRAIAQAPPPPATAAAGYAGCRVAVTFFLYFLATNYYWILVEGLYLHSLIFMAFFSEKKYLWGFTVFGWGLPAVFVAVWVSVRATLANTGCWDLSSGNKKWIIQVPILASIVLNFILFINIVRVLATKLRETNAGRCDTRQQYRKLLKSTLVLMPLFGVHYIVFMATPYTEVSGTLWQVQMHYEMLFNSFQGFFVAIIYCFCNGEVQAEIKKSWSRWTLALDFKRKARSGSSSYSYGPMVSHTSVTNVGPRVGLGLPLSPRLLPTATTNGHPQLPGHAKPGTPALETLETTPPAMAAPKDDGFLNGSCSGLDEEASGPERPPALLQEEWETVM
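HEK-293-derived GP2 cells expressing PTHR1 and a GloSensor cAMP reporter, 3,000/well, plated overnight, given luciferin plus IBMX (each 0.5 mM as added) for 1 h at 37 °C, then compound for 1 h at 37 °C. Luminescence was read after 15 min at room temperature.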
Numbers stand for hits; 0 = inactive; ? = inconclusive; - = not tested or not shown; ! = not confirmed by another sample; [ ] = another dose, or the depositor's remark. Unless noted, the call rests on the fitted dose curve; in most records, active means well fitted curve in the direction sought with a large enough effect; inconclusive means small, poorly fitted or top-dose-only effect, or another doubt; inactive means no such curve, though single readings can be large; an effect the other way counts as inactive or inconclusive.

SMILES | RGS4 inhibitor | ERG Ets-DNA blk | CCT modulator | Mm-Cpn inhibitor | PTHR1 ag
c1ccc(-c2nc3ccccn3c2NC2CCCC2)nc1 | 0 | 0 | 0 | 0 | 0
O=S(=O)(NCC1OCCc2ccccc21)c1ccc(S(=O)(=O)N2CCOCC2)cc1 (configuration not stated) | 0 | 0 | -52 | 0 | 0
CCCCN1C(C(=O)c2ccccc2)=C(OC(C)=O)c2ccccc2S1(=O)=O | 0 | 0 | - | - | 0
CC/C=C\C/C=C\C/C=C\C/C=C\C/C=C\CCCCCC(=O)O | 21µM | - | - | - | -
O=C(O)C1CCCN(S(=O)(=O)c2cccs2)C1 (configuration not stated) | 0 | - | 0 | 0 | 0
CC1CCCCN1CCNC(=O)C1CCN(S(=O)(=O)c2cccc3nsnc23)CC1 (configuration not stated) | 0 | 0 | -34.5 | 0 | 0
O=C(CN1C(=O)CCSc2ccccc21)NC1CCCCC1 | 0 | 0 | -36 | 0 | 0
O=C(Cn1c(=S)[nH]c2ccccc21)c1ccccc1 | 0 | 0 | -34 | 0 | 0
COc1ccc(/C=C/C(=O)Nc2ccccc2C(=O)O)cc1 | ? | 0 | -36.0 | 0 | 0
Cc1cccn2c(=O)c3cc(C(=O)NC(C)C)n(C)c3nc12 | 0 | 0 | - | - | 0
COc1ccc(-c2c(C3C4C=CCCC4(C)C(=O)N3Cc3ccccc3)ccc3ccccc23)cc1 (configuration not stated) | 0 | - | - | - | -
Cc1ccc(C(=O)NC2CC3CCCC(C2)N3C(=S)NCc2ccco2)cc1 (configuration not stated) | 0 | 0 | 0 | 0 | 0
O=C1C(SCCO)=C(SCCO)C(=O)c2ccccc21 | 3.36µM | 12.6µM | 0 | 0 | 0
C=CCn1c2ccccc2c2nnc(SCC(=O)O)nc21 | 0 | 0 | -43.4 | 0 | 0
CC(=O)Nc1cccc(N(C)S(C)(=O)=O)c1 | 0 | 0 | 0 | 0 | 0
CCCCC/C=C\C/C=C\C/C=C\CC1OC1CCCC(=O)O (configuration not stated) | 38µM | - | - | - | -
Cc1ccc(SCc2nc(-c3ccc(C(=O)NCC(C)c4ccccc4)cc3)oc2C)cc1 (configuration not stated) | 0 | 0 | - | - | 0
COc1cc(N)c(Cl)cc1C(=O)CCC1CCN(CCNS(C)(=O)=O)CC1 | 37.7µM! | - | - | - | -
Cn1nnnc1Sc1ncnc2scc(-c3cc4ccccc4o3)c12 | 0 | - | - | 39.8µM | 0
NC(=O)c1cc2ccccc2o/c1=N\NC(=O)c1ccncc1 | 0 | 0 | 0 | 0 | 0
CCOC(=O)/C(C#N)=C/Nc1ccsc1C(=O)OC | 0 | 0 | -49.1 | 0 | 0
Cc1ccc2nc(Nc3ccc(C)c(Cl)c3)c3nncn3c2c1 | 0 | 0 | 0 | 0 | 0
CCCNC(=O)Nc1ccc(C)cc1C | 0 | 0 | -45 | 0 | 0
Cc1cc(C(=O)OCC(=O)NC2CCS(=O)(=O)C2)c2ccccc2n1 (configuration not stated) | 0 | 0 | 0 | 0 | 0
Cc1cc(SCC(=O)c2ccc3c(c2)OCO3)nc2ccccc12 | 0 | 0 | -69 | ? | 0
SMILES | RGS4 inhibitor | ERG Ets-DNA blk | CCT modulator | Mm-Cpn inhibitor | PTHR1 ag
O=C(Nc1ccc2c(c1)OCO2)c1cc(-c2cccnc2)nc2ccccc12 | 0 | 0 | 0 | 0 | 0
CN1CCc2cc(Cl)c(O)cc2[C@@H](c2ccccc2)C1 | 2.99µM! | 0 | 0 | 0 | 0
CC(=O)Nc1ccc(-c2csc(N3CCC(C(N)=O)CC3)n2)cc1 | - | - | - | 0 | -
COc1[nH]c(/N=C/c2ccccc2)c(C#N)c1C#N | 0[11.4 µM] | 31.6µM | 0 | 0 | 0
O=C(CSc1nnc(-c2cccnc2)n1Cc1ccco1)c1ccccc1 | 0 | 0 | 0 | 0 | 0
O=C(CCCN1C(=O)C(c2ccccc2)Oc2cccnc21)NCCc1ccc(Cl)cc1 (configuration not stated) | 0 | 0 | -125.1 | 0 | 0
Cc1ccn2c(NC3CCCC3)c(-c3ccccn3)nc2c1 | 0 | 0 | -93 | 0 | 0
Cn1c(=O)c2c(SCC(=O)N3CCOCC3)nc(-c3ccccc3F)nc2n(C)c1=O | 0 | 0 | 0 | 0 | 0
CCC(=O)Nc1nc(-c2cc([N+](=O)[O-])cs2)cs1 | 0 | 0 | 0 | 35.5µM | 0
COc1ccc(-c2ccc(OC)c(C3C4C=CCCC4(C)C(=O)N3Cc3ccccc3)c2)cc1OC (configuration not stated) | 0 | - | - | - | -
CC(C)c1ccc(S(=O)(=O)c2nnn3c2nc(N2CCCCC2)c2sccc23)cc1 | 0 | 0 | - | - | 0
COc1ccc(N(CC(=O)Nc2ccc(C)cc2C)S(=O)(=O)c2c(C)n[nH]c2C)cc1 | 0 | 0 | 0 | 0 | 0
CCn1c(=S)[nH]c2ccccc21 | 0 | 0 | 0 | 0 | 0
Nc1ccc(-c2nc3ccccc3s2)cn1 | 0 | 0 | 0 | ? | 0
COc1cccc(C(CCc2cc(OC)c(OC)c(OC)c2)NC(C)=O)c1 (configuration not stated) | 0 | 0 | -73.8 | - | 0
CCC(=O)NNC(=O)CCC(=O)Nc1ccc(C)cc1C | ? | 0 | 0 | 0 | 0
COc1cccc(NC(=O)c2oc3ccc(S(=O)(=O)N4CCCCCC4)cc3c2C)c1 | 0 | 0 | - | - | 0
FC(F)(F)c1cccc(-c2ccn3ncnc3n2)c1 | 0 | 0 | -56 | 0 | 0
O=[S@]1Oc2ccccc2-c2ccccc21 | 0 | 0 | -71.3 | - | 0
O=C(C1CCN(S(=O)(=O)c2ccc(F)cc2)CC1)N1CCOCC1 | 0 | 0 | -41.4 | 0 | 0
COc1cc(NC(=O)CCS(=O)(=O)c2ccc3c(c2)n(C)c(=O)c(=O)n3C)cc(OC)c1 | 0 | 0 | 0 | 0 | 22.4µM!
CCOC(=O)/C(C#N)=C/Nc1cc(F)ccc1C | 0 | 0 | 0 | 0 | 0
Cc1ccc(OCC(=O)Nc2nnc(SCc3cc(=O)c4ccccc4[nH]3)s2)cc1C | 0 | 0 | - | - | 0
Cc1ccc(NC(=O)c2cc(C)nc3ccccc23)cc1 | 0 | 0 | 0 | 0 | 0
CC(C)=CC(=O)Oc1ccc(C(=O)N(C)c2ccccc2I)cc1 | 0 | - | - | - | -
SMILES | RGS4 inhibitor | ERG Ets-DNA blk | CCT modulator | Mm-Cpn inhibitor | PTHR1 ag
COc1cc(NC(=O)C2CCN(c3nc4ccccc4nc3C(F)(F)F)CC2)cc(OC)c1 | 0 | 0 | - | - | 0
Cc1c(-c2ccccc2)nc2ccccc2c1C(=O)OCC(=O)Nc1ncc(C(F)(F)F)cc1Cl | 0 | 0 | -53.4 | ? | 0
O=C(NCCCNC(=O)c1c(F)cccc1F)c1c(F)cccc1F | 0 | 0 | -78 | 0 | 0
O=C(CN1C(=O)CCSc2ccccc21)Nc1ccccc1 | 0 | 0 | 0 | 0 | 0
CC(C)(C)c1ccc(NC(=O)c2ccccc2)c([N+](=O)[O-])c1 | 0 | 0 | -41.4 | 0 | 0
CC(C)c1ccc(Nc2n[nH]c(=S)s2)cc1 | - | - | -63 | - | 0
